In PubChem BioAssay (NCATS):
Results filed as inconclusive are left out. Active and inactive are the calls of the source. Calls come from the whole dose curve; as a rule, active = well fitted curve in the direction sought with a large enough effect; inconclusive = small, poorly fitted or top-dose-only effect, or another doubt; inactive = no such curve, though single readings can be large; an effect the other way counts as inactive or inconclusive.

Columns and labels:
C33A = test: Primary qHTS to identify gynecologic anti-cancer compounds using libraries of approved drugs and bioactive compounds (AID 1345084); details: Gynecologic cancer cell panel viability, ATPlite luminescence, 48 h; series mostly up to 57.5 µM; note: nearly all actives have a fitted effect of over 55% in size
How it was run: (§1)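 Cytotoxicity screen measuring ATP content by luciferase luminescence. Each compound is applied at five concentrations for 48 h at 37 C with 5% CO2.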

CASKI = test: as above; details: Gynecologic cancer cell panel viability, ATPlite luminescence, 48 h; series mostly up to 57.5 µM
How it was run: as §1

Es-2 = test: as above; details: Gynecologic cancer cell panel viability, ATPlite luminescence, 48 h; series mostly up to 57.5 µM
How it was run: as §1

HeLa = test: as above; details: Gynecologic cancer cell panel viability, ATPlite luminescence, 48 h; series mostly up to 57.5 µM
How it was run: as §1

Hek293T = test: as above; details: Gynecologic cancer cell panel viability, ATPlite luminescence, 48 h, control line for the selectivity index; series mostly up to 57.5 µM
How it was run: as §1

JEG-3 = test: as above; details: Gynecologic cancer cell panel viability, ATPlite luminescence, 48 h; series mostly up to 57.5 µM
How it was run: as §1

OV90 = test: as above; details: Gynecologic cancer cell panel viability, ATPlite luminescence, 48 h; series mostly up to 57.5 µM
How it was run: as §1

PA-1 = test: as above; details: Gynecologic cancer cell panel viability, ATPlite luminescence, 48 h; series mostly up to 57.5 µM
How it was run: as §1

SKOV3 = test: as above; details: Gynecologic cancer cell panel viability, ATPlite luminescence, 48 h; series mostly up to 57.5 µM
How it was run: as §1

Tov-21-G = test: as above; details: Gynecologic cancer cell panel viability, ATPlite luminescence, 48 h; series mostly up to 57.5 µM
How it was run: as §1

Tov112D = test: as above; details: Gynecologic cancer cell panel viability, ATPlite luminescence, 48 h; series mostly up to 57.5 µM
How it was run: as §1

[1] = qHTS assay to identify inhibitors of the type 1 interferon - major histocompatibility complex class I in skeletal muscle: Counter screen cell viability and HiBit confirmation (AID 1347412); details: iHSKM muscle cells + IFN-b, HiBiT or CellTiter-Glo, 24 h; note: nearly all actives have a fitted effect of over 60% in size; note: potency is the fitted concentration of half-maximal effect
How it was run: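 HLA-B*08:01–HiBiT knock-in immortalized human myoblasts (C25cl48) stimulated with 4.0 ng/ml human IFN-beta and dosed with compound in a 12-point 1:3 titration (top final 46 uM). After 24 hrs at 37 C, HiBiT lytic luminescence or CellTiter Glo ATP read out.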
% is set by controls: 0 for no effect and ±100 for the full control effect.

CN[C@@H]1[C@H](O[C@H]2[C@H](O[C@@H]3[C@@H](O)[C@H](O)[C@@H](N=C(N)N)[C@H](O)[C@H]3N=C(N)N)O[C@@H](C)[C@]2(O)CO)O[C@@H](CO)[C@H](O)[C@H]1O
inactive: Potency (C33A) | Potency (CASKI) | Potency (Es-2) | Potency (HeLa) | Potency (Hek293T) | Potency (JEG-3) | Potency (OV90) | Potency (PA-1) | Potency (SKOV3) | Potency (Tov-21-G) | Potency (Tov112D)

CCC(C)C(=O)O[C@H]1[C@H](O)[C@@]2(COC(C)=O)C(CC1(C)C)C1=CCC3[C@@]4(C)CC[C@H](O[C@@H]5O[C@H](C(=O)O)[C@@H](O)[C@H](O)[C@H]5O)[C@@](C)(CO)C4CC[C@@]3(C)[C@]1(C)C[C@@H]2O (stereo partly specified)
inactive: activity change, negative = cytotoxicity (C33A) -3% [at 11.6 µM] | activity change, negative = cytotoxicity (CASKI) 10.3% [at 11.6 µM] | activity change, negative = cytotoxicity (Es-2) 5.26% [at 11.6 µM] | activity change, negative = cytotoxicity (HeLa) 8.08% [at 11.6 µM] | activity change, negative = cytotoxicity (Hek293T) 5.16% [at 11.6 µM] | activity change, negative = cytotoxicity (JEG-3) 9.72% [at 11.6 µM] | activity change, negative = cytotoxicity (OV90) 0.006% [at 11.6 µM] | activity change, negative = cytotoxicity (PA-1) 5.51% [at 11.6 µM] | activity change, negative = cytotoxicity (Tov-21-G) 17.2% [at 11.6 µM] | activity change, negative = cytotoxicity (Tov112D) 6.69% [at 11.6 µM]

COc1ccc(C(=O)Nc2c(Cl)cncc2Cl)cc1OC1CCCC1
inactive: Potency (C33A) | Potency (CASKI) | Potency (Es-2) | Potency (HeLa) | Potency (Hek293T) | Potency (JEG-3) | Potency (OV90) | Potency (PA-1) | Potency (SKOV3) | Potency (Tov-21-G) | Potency (Tov112D)

Cc1nc(Nc2ccc(F)cc2)nc(N2CCc3ccccc3C2C)c1C (stereo unspecified)
inactive: Potency (C33A) | Potency (CASKI) | Potency (Es-2) | Potency (HeLa) | Potency (Hek293T) | Potency (JEG-3) | Potency (OV90) | Potency (PA-1) | Potency (SKOV3) | Potency (Tov-21-G) | Potency (Tov112D)

CC1(C)CN(C(=O)c2ccc(-c3cccc4nc(NC(=O)C5CC5)nn34)cc2)C1
inactive: Potency (C33A) | Potency (CASKI) | Potency (Es-2) | Potency (HeLa) | Potency (Hek293T) | Potency (JEG-3) | Potency (OV90) | Potency (PA-1) | Potency (SKOV3) | Potency (Tov-21-G) | Potency (Tov112D) | activity change, negative = inhibition ([1]; Viability, at 45.9 µM (top of the series)) 3.01%
active: Potency ([1]; HiBiT) 7.87 µM

Nc1cccc(CNC(=O)c2ccc(Oc3ccc(OCc4cccc(F)c4)cc3)nc2)c1
inactive: Potency (C33A) | Potency (CASKI) | Potency (Es-2) | Potency (HeLa) | Potency (Hek293T) | Potency (JEG-3) | Potency (OV90) | Potency (PA-1) | Potency (Tov-21-G) | Potency (Tov112D)

CCCC(=O)C1(c2ccccc2)CCN(C(=O)[C@@H](Cc2ccc(OC)cc2)NC(=O)[C@@H](N)Cc2cncn2C)CC1
inactive: Potency (C33A) | Potency (CASKI) | Potency (Es-2) | Potency (HeLa) | Potency (Hek293T) | Potency (JEG-3) | Potency (OV90) | Potency (PA-1) | Potency (SKOV3) | Potency (Tov-21-G) | Potency (Tov112D)

N#Cc1ccc(COC[C@H]2O[C@@H](n3c(NCc4ccc(Cl)c(Cl)c4)nc4c(N)ncnc43)[C@H](O)[C@@H]2O)cc1
inactive: Potency (C33A) | Potency (CASKI) | Potency (Es-2) | Potency (HeLa) | Potency (Hek293T) | Potency (JEG-3) | Potency (OV90) | Potency (PA-1) | Potency (SKOV3) | Potency (Tov-21-G) | Potency (Tov112D)

COC(=O)c1ccc(N2CCN(C)CC2)c(NC(=O)c2cccc(OC)c2)c1
inactive: Potency (C33A) | Potency (CASKI) | Potency (Es-2) | Potency (HeLa) | Potency (Hek293T) | Potency (JEG-3) | Potency (OV90) | Potency (PA-1) | Potency (SKOV3) | Potency (Tov-21-G) | Potency (Tov112D)

CC(C)C[C@@H](C(=O)N[C@@H](Cc1ccc(OCc2ccccc2)cc1)C(=O)NC(C)(C)C)N(C)Cc1ccc(C(C)(C)C)cc1
inactive: Potency (C33A) | Potency (CASKI) | Potency (Es-2) | Potency (HeLa) | Potency (Hek293T) | Potency (JEG-3) | Potency (OV90) | Potency (PA-1) | Potency (Tov-21-G) | Potency (Tov112D)

COc1ccc2c(c1)C(C(=O)N(Cc1ccc(N(C)C)cc1)c1ccc(C(C)C)cc1)CCC2 (stereo unspecified)
inactive: Potency (C33A) | Potency (CASKI) | Potency (Es-2) | Potency (HeLa) | Potency (Hek293T) | Potency (JEG-3) | Potency (OV90) | Potency (PA-1) | Potency (Tov-21-G) | Potency (Tov112D)

C=C1CCC[C@]2(C)CC/C(=C(/CO)C(=O)OC)C[C@@H]12
inactive: Potency (C33A) | Potency (CASKI) | Potency (Es-2) | Potency (HeLa) | Potency (Hek293T) | Potency (JEG-3) | Potency (OV90) | Potency (PA-1) | Potency (SKOV3) | Potency (Tov-21-G) | Potency (Tov112D)

COCCN(C(=O)c1cc(OC)c(OC)c(OC)c1)c1nc(-c2ccccc2)cs1
inactive: Potency (C33A) | Potency (CASKI) | Potency (Es-2) | Potency (HeLa) | Potency (Hek293T) | Potency (JEG-3) | Potency (OV90) | Potency (PA-1) | Potency (Tov-21-G) | Potency (Tov112D)

Nc1nc2c(nc(Br)n2[C@@H]2O[C@@H]3COP(=O)(O)O[C@H]3[C@H]2O)c(=O)[nH]1
inactive: Potency (C33A) | Potency (CASKI) | Potency (Es-2) | Potency (HeLa) | Potency (Hek293T) | Potency (JEG-3) | Potency (OV90) | Potency (PA-1) | Potency (Tov-21-G) | Potency (Tov112D)

COc1c(CCC(=O)O)cccc1O[C@@H]1O[C@H](CO)[C@@H](O)[C@H](O)[C@H]1O
inactive: Potency (C33A) | Potency (CASKI) | Potency (Es-2) | Potency (HeLa) | Potency (Hek293T) | Potency (JEG-3) | Potency (OV90) | Potency (PA-1) | Potency (SKOV3) | Potency (Tov-21-G) | Potency (Tov112D)

Nc1nc2c(cnn2CCCc2ccc(O)cc2)c2nc(-c3ccco3)nn12
inactive: Potency (C33A) | Potency (CASKI) | Potency (Es-2) | Potency (HeLa) | Potency (Hek293T) | Potency (JEG-3) | Potency (OV90) | Potency (PA-1) | Potency (Tov-21-G) | Potency (Tov112D)

CN(C)CCn1cc(-c2ccc(F)cc2)c(-n2cccc2)n1
inactive: Potency (C33A) | Potency (CASKI) | Potency (Es-2) | Potency (HeLa) | Potency (Hek293T) | Potency (JEG-3) | Potency (OV90) | Potency (PA-1) | Potency (Tov-21-G) | Potency (Tov112D)
